About 2,000 (36%) of roughly 5,500 compounds were called active. Inconclusive results (about 18%) are left out. Rule as the data show it: active = normalized growth mostly below about 0.91 (no sharp cut-off); inconclusive = no clear call, values can overlap the other calls; inactive = mostly above about 0.92. The list shows a part of the results.
Experiment: chemical genetic growth profiling, strain panel (AID 1159580);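 also: tested at 20 µM; growth read once vehicle control cultures reached saturation at 30 °C; 1 = growth at the plate median or of vehicle wells; lower values mean less growth of the strain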
Conditions: S. cerevisiae deletion strains, growth OD

Measured: normalized growth

CN(C)c1ccc(-c2n[nH]c(=O)c3ccccc23)cc1[N+](=O)[O-]
active: locus YEL061C, strain CIN8, stronger effect = lower value 0.907
inactive: locus YAL013W, strain DEP1, stronger effect = lower value 0.966 | locus YBR229C, strain ROT2, stronger effect = lower value 0.986 | locus YCL061C, strain MRC1, stronger effect = lower value 0.98 | locus YDL101C, strain DUN1, stronger effect = lower value 1 | locus YDR150W, strain NUM1, stronger effect = lower value 0.981 | locus YGR078C, strain PAC10, stronger effect = lower value 1 | locus YHR030C, strain SLT2, stronger effect = lower value 0.875 | locus YHR087W, strain rtc3, stronger effect = lower value 0.982 | locus YJL187C, strain SWE1, stronger effect = lower value 0.978 | locus YJR043C, strain POL32, stronger effect = lower value 0.963 | locus YJR075W, strain HOC1, stronger effect = lower value 0.99 | locus YKL190W, strain CNB1, stronger effect = lower value 1.01 | locus YLR039C, strain RIC1, stronger effect = lower value 1.09 | locus YLR058C, strain SHM2 (second series), stronger effect = lower value 0.994 | locus YLR085C, strain ARP6, stronger effect = lower value 0.882 | locus YLR262C, strain YPT6, stronger effect = lower value 1.08 | locus YML094W, strain GIM5, stronger effect = lower value 0.891 | locus YMR219W, strain ESC1, stronger effect = lower value 0.999 | locus YMR263W, strain SAP30, stronger effect = lower value 0.961 | locus YNL153C, strain GIM3, stronger effect = lower value 0.979 | locus YNL298W, strain CLA4 (second series), stronger effect = lower value 0.891 | locus YNL322C, strain KRE1, stronger effect = lower value 1.03 | locus YNR030W, strain Alg12, stronger effect = lower value 0.955 | locus YPL055C, strain LGE1, stronger effect = lower value 0.886 | locus YPL241C, strain CIN2, stronger effect = lower value 0.96 | locus YPR135W, strain CTF4, stronger effect = lower value 0.97

From PubChem BioAssay AID1159580 (chemical genetic matrix, 2015)
